These results are taken from PubChem BioAssay.

Active and inactive are the calls of the source.

One assay is described as follows: resazurin metabolic signal in HepG2 cells – cell-based, resazurin fluorescence, 24 h, PK04 Diversity Set, profiling panel (AID 1172). Note: test concentration not given here. The settings on record: HepG2 viability, higher = more signal. On the technique in general: The colour change of resazurin is a common sign of viable cells or microbes.
With `O=C1OCC=C[C@H]2OC34C=CCN(c5ccc6ccccc6c5)C(=O)[C@H]3N(CCCCCO)C(=O)[C@@H]4[C@@H]12` (some centres undefined), the z-score was -0.658.

Regarding `COC(=O)[C@@]1(Cc2ccccc2)[C@H]2c3cc(C(=O)N4CCCC4)n(CCSCCO)c3C[C@H]2CN1C(=O)c1ccccc1`, the z-score is -1.19.

In the case of `NC(=O)[C@@H]1[C@H]2C(=O)O[C@H](c3ccccc3)[C@H](c3ccccc3)N2[C@H](c2ccc(OCCO)cc2)[C@@]12C(=O)Nc1ccc(C#CCCO)cc12`, the z-score was -0.632.

Take `[N-]=[N+]=Nc1ccccc1C[C@]1(C(=O)NCc2ccccc2)COC(c2ccc(OCCCO)cc2)=N1`: the z-score was -0.85.

Take `CN1C(=O)[C@@]2(Cc3ccccc3)N=C(c3ccc(OCCCO)cc3)O[C@H]2c2ccccc21`: the z-score is -0.286.

As for `CCOC(=O)C[C@H]1[C@H](OC(=O)c2ccccc2-c2ccccc2)[C@@H](NC(=O)c2ccc3ccccc3n2)c2cc(OCCCO)ccc2N1C(=O)c1ccccc1`, the z-score was -0.412.

Compound `Nc1cc(Br)ccc1C(=O)O` yielded a z-score of 0.615.

As for `C=C(COC)C(=O)CC[C@@H](OC(=O)c1cccnc1)c1ccccc1OCCO`, the z-score was -0.956.

For the compound `CCOC(=O)C1=C[C@@H](c2ccccc2)N(S(=O)(=O)c2ccc(C)cc2)[C@H]1c1ccccc1`, the z-score is -0.443.

With `CC(C)c1ccc(NN2C(C(O)Cc3ccccc3)C=CC3C(=O)N(c4ccccc4)C(=O)C32)cc1` (centres undefined), the z-score was -1.93.

For `C=CCC(OC(C)=O)[C@@H]1[C@@H](N(Cc2ccc(-c3cccc(C(F)(F)F)c3)o2)C(=O)Cc2ccc(OC)cc2)c2cc(OCCCO)ccc2N1C(=O)Cc1ccc2ccccc2c1` (some centres undefined), the z-score is -0.43.

As for `COCCOC(=O)N1C(=O)[C@@]2(c3cc(C#CCNC(N)=O)ccc31)[C@H](c1ccc(O)cc1)N1[C@H](c3ccccc3)[C@H](c3ccccc3)OC(=O)[C@H]1[C@@H]2C(N)=O`, the z-score worked out at 1.18.

For `C=CC1c2cc(O)c(OC)cc2CCN1Cc1ccc([N+](=O)[O-])o1` (centres undefined), the z-score is -0.362.

Regarding `CC(=O)n1cc(C(O)C2C=CC3C(=O)N(c4ccccc4)C(=O)C3N2Nc2ccc(C(C)C)cc2)c2ccccc21` (centres undefined), the z-score was -1.41.

Regarding `CO[C@H]1O[C@H](CO)[C@@H](OC(=O)c2ccc(Br)cc2)[C@@H]2OC(=O)[C@H](Cc3ccccc3)C/C=C/C[C@@H](Cc3ccccc3)C(=O)O[C@@H]12`, the z-score was found to be 0.722.

As to `CN(C)CCCC[C@@H]1NC(=O)[C@@H]2C[C@H](C(=O)O)[C@H](c3cccc(OCCO)c3)N2C1=O`, the z-score is -0.0398.

`CCCCCCCCCCC(O)C1C=CC2C(=O)N(c3ccccc3)C(=O)C2N1Nc1ccccc1F` (centres undefined) displayed a z-score of 0.0366.

Turning to `C=CCOC(=O)[C@H]1[C@@H]2C(=O)O[C@@H](c3ccccc3)[C@@H](c3ccccc3)N2[C@@H](c2ccc(OCCOC(=O)[C@H]3C[C@H]4C(=O)N[C@@H](CCCCNC(C)=O)C(=O)N4[C@H]3c3cccc(OCCO)c3)cc2)[C@]12C(=O)Nc1ccc(I)cc12`, the z-score was -0.821.

With `Cc1ccc(F)cc1S(=O)(=O)N[C@@H]1CCN(Cc2cccc3[nH]ccc23)C1`, the z-score was -0.921.

The compound `CC(C)C(=C=CC[C@@H](O)c1cccc(OCCO)c1)C[C@@H](O)c1ccccn1` yielded a z-score of 0.828.

Consider `[N-]=[N+]=NCc1ccccc1[C@H]1OC(c2ccc(OCCCO)cc2)=N[C@@]1(Cc1ccccc1)C(=O)NCCN1CCOCC1`, for which the z-score was determined as 0.292.

The compound `C=CC[C@H](OC(=O)Nc1ccc(SC)cc1)c1ccc(OCCO)cc1` gave a z-score of 0.826.

With `CN(C)C(=O)[C@@]1(Cc2ccccc2)COC(c2ccc(OCCCO)cc2)=N1`, the z-score was -0.272.

As for `NC(=O)[C@H]1[C@@H]2C(=O)O[C@@H](c3ccccc3)[C@@H](c3ccccc3)N2[C@@H](c2ccc(O)cc2)[C@]12C(=O)Nc1ccc(C#CC3=CCCCC3)cc12`, the z-score is -0.111.

The nature of another assay: budding yeast growth changes without added modifier – OD600, strain BY4716, 24 h, basal condition, primary screen (AID 1173). The settings on record: S. cerevisiae BY4716 growth, OD600, 24 h; higher = more signal, called active from +8 up or from −8 down.
In the case of `COC(=O)[C@@]1(Cc2ccc(F)cc2)[C@H]2c3cc(C(=O)N(C)C)n(Cc4ccc(O)c(OC)c4)c3C[C@H]2CN1C(=O)c1ccccc1`, the z-score was 1.15 (inactive).

Consider `CO[C@H]1O[C@H](CO)[C@@H](OC(=O)Nc2cccc(F)c2)[C@H](OC(=O)Nc2ccccc2-c2ccccc2)[C@H]1OC(=O)Nc1ccccc1-c1ccccc1`, for which the z-score was 0.748 (inactive).

As for `C=C(CCCC)/C(=C/C[C@H](OC(C)=O)c1ccc(OCCO)cc1)c1cc(C(=O)OC)ccc1OC`, the z-score is -1.06 (inactive).

Turning to `COCCCNC(=O)[C@@]1(Sc2ccc(C)cc2)CC(=O)N(Cc2ccccc2Cl)[C@@H]1c1ccc(CO)cc1I`, the z-score was -3.06 (inactive).

Turning to `COc1cccc(/C=C(\C#N)C(=O)Nc2c(C)n(C)n(-c3ccccc3)c2=O)c1`, the z-score was -1.81 (inactive).

For the compound `CS(=O)(=O)CCOC(=O)C1=CC(CCCO)=CC(C2CC2)N(Cc2cccc(OC(F)(F)F)c2)C=C1C(=O)OCCS(C)(=O)=O` (centres undefined), the z-score is -2.55 (inactive).

For `COc1ccc(C#Cc2ccc3c(c2)[C@]2(C(=O)N3)[C@H](C(=O)Nc3nc4ccccc4s3)[C@H]3C(=O)O[C@H](c4ccccc4)[C@H](c4ccccc4)N3[C@@H]2c2ccccc2OCCO)cc1`, the z-score is 1.08 (inactive).

Regarding `C=C[C@@H](C)[C@@H](OC(=O)Nc1ccc(SC)cc1)c1ccc(OCCO)cc1`, the z-score was -3.68 (inactive).

As for `CC(=O)N1CC(C(O)C2C=CC3C(=O)NC(=O)C3N2Nc2ccc(Cl)cc2Cl)c2ccccc21` (centres undefined), the z-score was -2.62 (inactive).

Turning to `CC(C)C[C@@H]1NC(=O)[C@H]2C[C@@H](C(=O)NCCCCCN)[C@@H](c3cccc(OCCO)c3)N2C1=O`, the z-score was -0.122 (inactive).

With `C=C(/C(=C/C[C@@H](OC(C)=O)c1ccc(CO)o1)c1cc(C(=O)OC)ccc1OC)C(C)C`, the z-score is -0.367 (inactive).

Take `O=C1OCC=C[C@H]2OC34C=CCN(c5ccc6ccccc6c5)C(=O)[C@H]3N(CCCCCO)C(=O)[C@@H]4[C@@H]12` (some centres undefined): the z-score is -0.459 (inactive).

For `COC(=O)[C@@]1(Cc2ccccc2)[C@H]2c3cc(C(=O)N4CCCC4)n(CCSCCO)c3C[C@H]2CN1C(=O)c1ccccc1`, the z-score is 0.712 (inactive).

For the compound `NC(=O)[C@@H]1[C@H]2C(=O)O[C@H](c3ccccc3)[C@H](c3ccccc3)N2[C@H](c2ccc(OCCO)cc2)[C@@]12C(=O)Nc1ccc(C#CCCO)cc12`, the z-score was -0.349 (inactive).

As to `[N-]=[N+]=Nc1ccccc1C[C@]1(C(=O)NCc2ccccc2)COC(c2ccc(OCCCO)cc2)=N1`, the z-score is 0.858 (inactive).

In the case of `CN1C(=O)[C@@]2(Cc3ccccc3)N=C(c3ccc(OCCCO)cc3)O[C@H]2c2ccccc21`, the z-score is -6.2 (inactive).

Consider `CCOC(=O)C[C@H]1[C@H](OC(=O)c2ccccc2-c2ccccc2)[C@@H](NC(=O)c2ccc3ccccc3n2)c2cc(OCCCO)ccc2N1C(=O)c1ccccc1`, for which the z-score is 1.16 (inactive).

For the compound `Nc1cc(Br)ccc1C(=O)O`, the z-score was -0.811 (inactive).

On to `C=C(COC)C(=O)CC[C@@H](OC(=O)c1cccnc1)c1ccccc1OCCO`, for which the z-score was -0.585 (inactive).

On to `CCOC(=O)C1=C[C@@H](c2ccccc2)N(S(=O)(=O)c2ccc(C)cc2)[C@H]1c1ccccc1`, for which the z-score was 0.779 (inactive).

Consider `CC(C)c1ccc(NN2C(C(O)Cc3ccccc3)C=CC3C(=O)N(c4ccccc4)C(=O)C32)cc1` (centres undefined), for which the z-score was -1.02 (inactive).

`C=CCC(OC(C)=O)[C@@H]1[C@@H](N(Cc2ccc(-c3cccc(C(F)(F)F)c3)o2)C(=O)Cc2ccc(OC)cc2)c2cc(OCCCO)ccc2N1C(=O)Cc1ccc2ccccc2c1` (some centres undefined): the z-score is -0.753 (inactive).

With `COCCOC(=O)N1C(=O)[C@@]2(c3cc(C#CCNC(N)=O)ccc31)[C@H](c1ccc(O)cc1)N1[C@H](c3ccccc3)[C@H](c3ccccc3)OC(=O)[C@H]1[C@@H]2C(N)=O`, the z-score is 0.282 (inactive).

For the compound `C=CC1c2cc(O)c(OC)cc2CCN1Cc1ccc([N+](=O)[O-])o1` (centres undefined), the z-score was 0.193 (inactive).

For `CC(=O)n1cc(C(O)C2C=CC3C(=O)N(c4ccccc4)C(=O)C3N2Nc2ccc(C(C)C)cc2)c2ccccc21` (centres undefined), the z-score was -2.33 (inactive).

As to `CO[C@H]1O[C@H](CO)[C@@H](OC(=O)c2ccc(Br)cc2)[C@@H]2OC(=O)[C@H](Cc3ccccc3)C/C=C/C[C@@H](Cc3ccccc3)C(=O)O[C@@H]12`, the z-score is -2.04 (inactive).

Consider `CN(C)CCCC[C@@H]1NC(=O)[C@@H]2C[C@H](C(=O)O)[C@H](c3cccc(OCCO)c3)N2C1=O`, for which the z-score is -0.79 (inactive).

As for `CCCCCCCCCCC(O)C1C=CC2C(=O)N(c3ccccc3)C(=O)C2N1Nc1ccccc1F` (centres undefined), the z-score was 0.864 (inactive).

Take `C=CCOC(=O)[C@H]1[C@@H]2C(=O)O[C@@H](c3ccccc3)[C@@H](c3ccccc3)N2[C@@H](c2ccc(OCCOC(=O)[C@H]3C[C@H]4C(=O)N[C@@H](CCCCNC(C)=O)C(=O)N4[C@H]3c3cccc(OCCO)c3)cc2)[C@]12C(=O)Nc1ccc(I)cc12`: the z-score is 1.2 (inactive).

Turning to `Cc1ccc(F)cc1S(=O)(=O)N[C@@H]1CCN(Cc2cccc3[nH]ccc23)C1`, the z-score is -2.03 (inactive).

Regarding `CC(C)C(=C=CC[C@@H](O)c1cccc(OCCO)c1)C[C@@H](O)c1ccccn1`, the z-score is -1.02 (inactive).

As to `[N-]=[N+]=NCc1ccccc1[C@H]1OC(c2ccc(OCCCO)cc2)=N[C@@]1(Cc1ccccc1)C(=O)NCCN1CCOCC1`, the z-score was -1.62 (inactive).

As for `C=CC[C@H](OC(=O)Nc1ccc(SC)cc1)c1ccc(OCCO)cc1`, the z-score is -3.71 (inactive).

On to `CN(C)C(=O)[C@@]1(Cc2ccccc2)COC(c2ccc(OCCCO)cc2)=N1`, for which the z-score is -3.27 (inactive).

Regarding `NC(=O)[C@H]1[C@@H]2C(=O)O[C@@H](c3ccccc3)[C@@H](c3ccccc3)N2[C@@H](c2ccc(O)cc2)[C@]12C(=O)Nc1ccc(C#CC3=CCCCC3)cc12`, the z-score was 0.137 (inactive).
